Source: PubChem BioAssay AID1347076 (National Center for Advancing Translational Sciences (NCATS), 2019)
Among all 400,000 compounds or so, about 13,000 (3.2%) were called active. Entries that show only a call come without a potency. Another 18% or so got no clear call; they are omitted. Calls follow the shape of the dose curve; as a rule, active = well fitted cell-killing curve with a large enough effect; inconclusive = small, poorly fitted or top-dose-only effect, or effect the other way; inactive = flat fitted curve, though single readings scatter. This excerpt belongs to a sample that is enriched for actives.

Experiment: qHTS assay for MDR1-selective chemotherapeutics: Primary screen using the drug-selected MDR subline cells KB-V1; also: nearly all actives have a fitted effect of over 60% in size
Conditions: KB-V1 MDR cells viability, CellTiter-Glo, 72 h; series mostly up to 46.1 µM
Summary of the method: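 Cytotoxicity toward P-gp-expressing KB-V1 cells was determined as loss of CellTiter-Glo luminescence after 72 h at 37 degrees C. Compounds were tested in quantitative HTS format across a concentration range, with curves fitted to normalized data.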
Potency is read from the fitted curve at half-maximal effect.

Structure (SMILES)	Potency
COc1cccc(C(=O)Nc2nnc(S(=O)(=O)N(C)c3ccccc3)s2)c1	inactive
CN1CCN(C2Cc3ccc(Cl)cc3Sc3ccc(F)cc32)CC1 (centres undefined)	16.4 µM (active)
S=C(NCc1ccc(Cl)cc1)NC12CC3CC(CC(C3)C1)C2	16.4 µM (active)
COc1ccccc1CC(=O)Nc1ccc(F)cc1F	inactive
Cc1ccc2nc(CN3CCN(S(=O)(=O)c4ccc(C)c(C)c4)CC3)oc2c1	inactive
CN(NC(=O)c1ccccc1)c1nc2ccccc2nc1C(F)(F)F	4.61 µM (active)
Cc1cc(Cl)ccc1-c1nc(NCCN(C)C)nc2ccsc12	inactive
COc1cc(/C=N/NC(=O)Nc2ccccc2)ccc1OCCOc1ccccc1C	2.31 µM (active)
COCCN(CCOC)S(=O)(=O)c1ccc(/C(O)=C(\C#N)c2nc3ccccc3[nH]2)cc1	inactive
Cc1ccc(-c2nc3cccc(C)n3c2Nc2ccc3c(c2)OCCO3)cc1	inactive
CC(C)CC(=O)Nc1cc(C(F)(F)F)ccc1N1CCOCC1	inactive
CSc1ccccc1C(=O)NCc1ccccc1	inactive
O=C(Nc1ccc(Cl)cc1)Nc1ccc(C(=O)N2CCOCC2)cc1	inactive
COCOCCn1cc(CN2CCS(=O)(=O)N(Cc3ccc(-c4cccc(N(C)C)c4)cc3)C(CC(C)C)C2=O)nn1 (centres undefined)	inactive
Cc1cccc2c1-c1sc(C(=O)Nc3ccc(F)cc3F)cc1CO2	inactive
CC1(C(=O)NS(=O)(=O)c2cccs2)CCN1C(=O)Cc1ccc(-c2ccccc2)cc1 (centres undefined)	inactive
COc1ccccc1N1CCN(Cc2cc(OC)c3c(c2)OCO3)CC1	inactive
O=C(COC(=O)CCc1c[nH]c2ccccc12)Nc1cccc(Cl)c1	inactive
COc1cccc(NC(=O)C2(C)CCN2Cc2ccccc2Cl)c1 (centres undefined)	inactive
COc1ccc(C(=O)C(C)OC(=O)c2cccc(S(=O)(=O)Nc3c(C)n(C)n(-c4ccccc4)c3=O)c2)cc1 (centres undefined)	inactive
CCCCN1CC(C)(C)[C@H](CC(=O)Nc2ccc(Br)cc2)C1=O	inactive
O=C(/C=C\c1ccc2c(c1)OCO2)NC1(C(=O)Nc2ccc3c(c2)OCCO3)CCCCC1	inactive

Structure (SMILES)	Potency
COC(=O)[C@@]1(Sc2ccc(C)cc2)CC(=O)N(c2cccc(SC)c2)[C@@H]1c1ccccc1	20.6 µM (active)
Cc1ccc(-c2nc3c(Cl)cc(C(F)(F)F)cn3c2Cc2cccc(Cl)c2)cc1	inactive
C[C@H](CO)N1C[C@H](C)[C@@H](CN(C)C(=O)c2cccc(F)c2)Oc2cc(-c3cncnc3)ccc2S1(=O)=O	inactive
CCOc1ccc(NC(=O)Nc2cc(C)ccc2OC)cc1	14.6 µM (active)
CCc1cc(=O)oc2cc(OCC(=O)N3CCCc4ccccc43)ccc12	inactive
Cc1nc(SCC(=O)N2CCc3ccccc3C2)c2c(C)c(C)sc2n1	18.4 µM (active)
CCc1ccc(S(=O)(=O)Nc2cc3c(C(=O)OCc4ccccc4)c(C)oc3c3ccccc23)cc1	inactive
Nc1ncnc2c1ncn2[C@@H]1O[C@H](C(=O)NCC(F)(F)F)[C@@H](O)[C@H]1O	inactive
Cc1ccc(Cc2c(-c3ccc(Cl)cc3)nc3c4ccccc4ccn23)cc1	inactive
O=C(CCSc1ccccc1)N1CCN(c2ccccc2F)CC1	inactive
Cc1ccc(OCCC(=O)OCC(=O)N2c3ccccc3NC(=O)C2(C)C)cc1	inactive
Cc1occc1C(=O)Nc1nnc(C2CCCCC2)s1	16.4 µM (active)
O=S1(=O)CC(N2CCSCC2)CN1Cc1cn(Cc2cccc(Cl)c2)nn1 (centres undefined)	inactive
Cc1ccc(Cn2c(=O)n(CCCC(=O)NCc3ccccc3Cl)c(=O)c3ccccc32)cc1	inactive
Cc1ccc(N(Cc2ccc(C(=O)Nc3ccccc3C(=O)NCc3ccco3)cc2)S(C)(=O)=O)cc1C	2.06 µM (active)
CCN(CC)C(=O)C(C)N1c2cccc3cccc(c23)S1(=O)=O (centres undefined)	inactive
CN(c1ccccc1)S(=O)(=O)c1cc(C(=O)OCC(=O)N2CCN(C(=O)c3ccco3)CC2)ccc1Cl	inactive
CCCCCCN1CCN(C2CN(Cc3cn(CCCCCC)nn3)S(=O)(=O)C2)CC1 (centres undefined)	inactive
COc1ccc(-n2c(SCC(N)=O)nc3c(oc4ccccc43)c2=O)cc1	inactive
COc1ccc(CSc2nnnn2-c2ccc(C(=O)O)cc2)cc1	inactive
COc1cc(OC)cc(C(=O)N[C@H](C(=O)Nc2nc3ccccc3[nH]2)C(C)C)c1	14.6 µM (active)
C=Cc1ccc(C(=O)N2CCCC(CCC(=O)N3CCN(c4ccccn4)CC3)C2)cc1 (centres undefined)	inactive

Structure (SMILES)	Potency
Cc1ccccc1OCCOc1ccc([N+](=O)[O-])cc1/C=N/n1cnnc1	8.2 µM (active)
c1cc(-c2ccc3[nH]ccc3c2)n2ccnc2c1	inactive
O=S(=O)(c1ccccc1)N1CCc2ccccc21	inactive
Cc1ccc(C(=O)N[C@H](C(=O)N2CCN(c3ncccn3)CC2)C(C)C)cc1	inactive
O=C(NNS(=O)(=O)c1ccc(Cl)cc1)C1CCN(Cc2ccccc2)CC1	inactive
OC(c1cc(Cl)cc(Cl)c1)c1ncc(-c2ccccc2C(F)(F)F)[nH]1 (centres undefined)	inactive
CC1(C(=O)NS(=O)(=O)c2cccc(F)c2)CCN1C(=O)c1cccc2ccccc12 (centres undefined)	inactive
CC1(C(=O)NCc2ccccc2)CSCC(=O)N1CCCN1CCOCC1 (centres undefined)	inactive
O=C(C1CCC1)N1CCN(c2ccccc2)CC1	inactive
CCOC(=O)N1CCC(NC(=O)c2ccc3nc(N4CCOCC4)sc3c2)CC1	3.66 µM (active)
O=C(Nc1nnc(S(=O)(=O)N2CCCc3ccccc32)s1)c1cccc(F)c1	inactive
O=C(CCC1CCCC1)N=C1SC2CS(=O)(=O)CC2N1Cc1ccccc1 (centres undefined)	inactive
Cc1cc(OCCCN2CCN(Cc3ccccc3)CC2)ccc1[N+](=O)[O-]	inactive
CC(NCC(=O)Nc1ccccc1C(=O)NC1CC1)c1ccccc1Cl (centres undefined)	18.4 µM (active)
CCOc1ccc(S(=O)(=O)Nc2ccc(OC)nc2)cc1	inactive
COc1ccc(C(=O)c2oc3ccc(Br)cc3c2NC(C)=O)cc1	inactive
C/C=C/C(=O)Nc1ccc(N2CCN(c3ccc(C(F)(F)F)cn3)CC2)nc1	inactive
CS(=O)(=O)Nc1ccc(C(=O)N2CCCC2)cc1	inactive
O=C(CCNC(=O)c1ccccc1)Nc1nc2ccccc2s1	inactive
CCOc1ccc(NC(=O)C(CC(C)C)N2Cc3ccccc3C2=O)cc1 (centres undefined)	inactive
